Results reported in PubChem BioAssay (NCATS).
Where “and” joins values, the source holds several entries; their conditions need not be identical. Equal values may be shown once. Results filed as inconclusive are left out. Calls of active or inactive are those of the source. Unless noted, the call rests on the fitted dose curve; in most records, active means well fitted curve in the direction sought with a large enough effect; inconclusive means small, poorly fitted or top-dose-only effect, or another doubt; inactive means no such curve, though single readings can be large; an effect the other way counts as inactive or inconclusive.

Assays:
[1] = Cell Viability - SK-N-SH (AID 435; calls by dose curve;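 further: potency means the concentration at half of the fitted maximal effect; compound exposure lasted 40 h at 37 °C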); conditions: SK-N-SH neuroblastoma cell viability qHTS
Procedure, shortened: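 CellTiter-Glo ATP luminescence, 20 min RT read; cells pre-plated 5 hr, compound 40 hr at 37 °C, 1500 cells/well, complete medium. Normalized DMSO = 0, 100 uM tamoxifen = 100% inhibition; Hill-fit AC50.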

[2] = Cell Viability - HUV-EC-C (AID 542); conditions: HUV-EC-C endothelial cell viability, qHTS; series mostly up to 92.2 µM; further: on the % scale 0 is the no-effect control and ±100 the full control effect; nearly all actives have a fitted effect of over 35% in size
Procedure, shortened: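 HUV-EC-C normal human vascular endothelial cells, 1000 cells/well, pre-incubated 5 hr at 37 °C, then exposed to compounds for 40 hr at 37 °C in complete medium. Viability measured as intracellular ATP by CellTiter-Glo luminescence; AC50 from Hill fits.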

[3] = Cell Viability - Renal Proximal Tubule (AID 545); conditions: renal proximal tubule cells viability; series mostly up to 91.7 µM;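 further: 0% = DMSO only and -100% = 100 µM tamoxifen; nearly all actives have a fitted effect of over 40% in size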
Procedure, shortened: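 Rat kidney proximal tubule cells, freshly isolated; 1000 cells/well, 5 hr settle, compound 40 hr 37 °C. CellTiter-Glo 20 min RT, luminescence read. AC50 by standard Hill fit.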

[4] = Cell Viability - LYMP2-005 (AID 967); conditions: LYMP2-005 lymphoblastoid cell viability; series mostly up to 92.2 µM;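 further: plate controls were DMSO only for no effect and 92 µM tetraoctylammonium bromide control for full effect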
Procedure, shortened: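 Steps: seed 2500 LYMP2-005 cells/well, incubate 5 h at 37 C, add compound, incubate 24 h at 37 C, add CellTiter-Glo, wait 30 min at RT, read luminescence. Concentration-response data fitted to Hill equation for AC50.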

[5] = Cell Viability - LYMP2-011 (AID 969); conditions: LYMP2-011 lymphoblastoid cells viability; series mostly up to 92.2 µM;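 further: 0% = DMSO only and full inhibition = 92 µM tetraoctylammonium bromide; nearly all actives have a fitted effect of over 60% in size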
Procedure, shortened: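 Human lymphoblastoid cells (2500/well) were plated in complete medium, preincubated 5 hr at 37 C, then exposed to compounds for 24 hr at 37 C. Intracellular ATP was read by CellTiter-Glo luminescence, and AC50 came from Hill-equation concentration-response fits.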

[6] = Cell Viability - LYMP2-013 (AID 970); conditions: LYMP2-013 lymphoblastoid cells viability; series mostly up to 92.2 µM;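 further: 0% = DMSO only and full inhibition = tetraoctylammonium bromide control; nearly all actives have a fitted effect of over 55% in size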
Procedure, shortened: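 Human lymphoblastoid cells, 2500/well, were preincubated 5 hr at 37 C, then treated with compounds for 24 hr at 37 C in complete medium. Intracellular ATP was read by CellTiter-Glo luminescence; AC50 from Hill-equation fits of concentration-response data.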

[7] = Cell Viability - LYMP2-015 (AID 971); conditions: LYMP2-015 lymphoblastoid cell viability; series mostly up to 92.2 µM;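 further: 0% = DMSO only and full effect = 92 µM tetraoctylammonium bromide; nearly all actives have a fitted effect of over 55% in size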
Procedure, shortened: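 Human lymphoblastoid cells (2500/well) in complete medium were preincubated 5 hr at 37 C, then compound-treated 24 hr at 37 C. Intracellular ATP was read by CellTiter-Glo luminescence after 30 min at room temperature; AC50 came from Hill-equation concentration-response fits.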

[8] = Cell Viability - LYMP2-021 (AID 974); conditions: LYMP2-021 lymphoblastoid cells viability; series mostly up to 92.2 µM;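 further: compound exposure lasts 24 hours at 37 °C; on the % scale 0 is the no-effect control and ±100 the full control effect; nearly all actives have a fitted effect of over 55% in size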
Procedure, shortened: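 Human lymphoblastoid cells (2500/well) were preincubated 5 hr at 37 C, then exposed to compounds for 24 hr at 37 C in complete medium. Intracellular ATP was read by CellTiter-Glo luminescence; AC50 came from Hill-equation fits of concentration-response data.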

[9] = Cell Viability - LYMP2-023 (AID 975); conditions: LYMP2-023 lymphoblastoid cell viability; series mostly up to 92.2 µM;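 further: cellular ATP measured by luciferase luminescence as viability proxy; plate controls were DMSO only for no effect and 92 µM tetraoctylammonium bromide control for full effect; nearly all actives have a fitted effect of over 55% in size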
Procedure, shortened: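 Human lymphoblastoid cells (2500/well) were preincubated 5 hr at 37 C, then exposed to compounds for 24 hr at 37 C in complete medium. Cellular ATP was read by CellTiter-Glo luminescence, and AC50 came from Hill-equation fits.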

[10] = Cell Viability - LYMP2-002 (AID 977); conditions: LYMP2-002 lymphoblastoid cell viability, qHTS; series mostly up to 92.2 µM;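 further: plate controls were DMSO only for no effect and 92 µM tetraoctylammonium bromide for full effect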
Procedure, shortened: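 Luminescent ATP readout (CellTiter-Glo, 30 min room temperature) after 24 h compound exposure at 37 C of a human lymphoblastoid line, 2500 cells/well. AC50 values derived by standard Hill fitting of qHTS concentration-response data.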

[11] = Cell Viability - LYMP2-010 (AID 981); conditions: LYMP2-010 lymphoblastoid cell viability, qHTS; series mostly up to 92.2 µM
Procedure, shortened: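 Human lymphoblastoid LYMP2-010 cells (2500/well) were preincubated 5 hr at 37 C, then exposed to compounds for 24 hr at 37 C in complete medium. Intracellular ATP was measured by CellTiter-Glo luminescence after 30 min at room temperature; AC50 from Hill-fitted concentration-response.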

[12] = Cell Viability - LYMP2-020 (AID 986); conditions: series mostly up to 92.2 µM
Procedure, shortened: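 Human lymphoblastoid cells, 2500/well, were pre-incubated 5 hr at 37 C, then exposed to compounds for 24 hr at 37 C in complete medium. Intracellular ATP was read by CellTiter-Glo luminescence, and AC50 was derived by Hill fitting of concentration-response data.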

[13] = Cell Viability - LYMP1-002 - Assay at 24 hr (AID 993); conditions: LYMP1-002 lymphoblastoid cells viability; series mostly up to 92.2 µM; further: on the % scale 0 is the no-effect control and ±100 the full control effect
Procedure, shortened: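 Human lymphoblastoid LYMP1-002 cells, 2500/well in complete medium, were treated with compounds for 24 h at 37 C; intracellular ATP was read by CellTiter-Glo luminescence. AC50 values came from Hill-equation fits of qHTS concentration-response data.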

[14] = biological target: Peroxisome proliferator-activated receptor delta (Homo sapiens) (UniProt Q03181); experiment: qHTS assay for small molecule agonists of peroxisome proliferator-activated receptor delta signaling (AID 588534; calls by dose curve;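 further: 0% = DMSO basal wells and 100% = positive control agonist at 10 µM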); conditions: HEK293T PPARdelta-UAS-bla, beta-lactamase ratio, 18 h; series mostly up to 76.7 µM
Procedure, shortened: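 Cell-based beta-lactamase reporter assay run in agonist mode: cells seeded and incubated 5 hrs at 37 C, compounds added and incubated 18 hrs at 37 C. CCF4 dye fluorescence read after 2 hrs at RT; EC50 and efficacy from Hill fits.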

[15] = qHTS assay for small molecule agonists of the antioxidant response element (ARE) signaling pathway (AID 651741; active means well fitted activation curve with a large enough effect in the signal ratio; the % refers to the signal ratio; further: potency means the concentration at half of the fitted maximal effect; on activation: % of control where 0% means no effect); conditions: HepG2 ARE-bla reporter, beta-lactamase FRET ratio, 16 h; series mostly up to 96 µM
Procedure, shortened: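 ARE-bla HepG2 cells (beta-lactamase reporter under ARE control) were plated at 2,000 cells/well, preincubated 5 h at 37 C/5% CO2, then treated with DMSO-dissolved compounds for 16 h at 37 C; LiveBLAzer B/G FRET substrate added, fluorescence read after 2 h at room temperature.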

[16] = qHTS assay for small molecule activators of the nuclear factor-kappa B (NF-kB) signaling pathway (AID 651749; active means well fitted activation curve with a large enough effect in the signal ratio; the % refers to the signal ratio; further: % of control where 0% means no effect); conditions: NF-kB-bla ME-180 cells, beta-lactamase FRET ratio, 16 h; active compounds read high
Procedure, shortened: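 ME-180 cells stably carrying a beta-lactamase reporter under an NF-kB response element were exposed to compound or DMSO vehicle for 16 hr at 37C, 5% CO2. Pathway activation was read by FRET, since reporter expression disrupts FRET.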

[17] = qHTS assay for small molecule antagonists of the retinoid-related orphan receptor gamma (ROR-gamma) signaling pathway - cell viability counter screen (AID 720652; active means well fitted curve in the direction sought with a large enough effect in the repeat runs; an effect the other way counts as inactive or inconclusive;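 further: CHO reporter cells with doxycycline-induced ROR-gamma expression; compound exposure lasted 16 hr before ATP read; on the % scale 0 is the no-effect control and ±100 the full control effect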); conditions: RORgamma reporter cell line viability counter screen; series mostly up to 92.2 µM
Procedure, shortened: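 Counter screen in CHO cells carrying TET-inducible ROR-gamma and an ROR response element-luciferase reporter; cells plated 5 hr, compound pinned, doxycycline added, then 16 hr at 37 C. Viability read as intracellular ATP by CellTiter-Glo luminescence.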

[18] = biological target: Nuclear receptor subfamily 1 group I member 2 (Rattus norvegicus) (UniProt Q9R1A7); experiment: qHTS assay for small molecule activators of the rat pregnane X receptor (rPXR) signaling pathway (AID 651751; call rule not given here; further: 0% is about no effect); conditions: rPXR reporter cells, luciferase (One-Glo), 24 h
[19] = qHTS assay for small molecule activators of the human pregnane X receptor (PXR) signaling pathway (AID 720659; call rule not given here; further: 0% is about no effect); conditions: DPX-2 HepG2 CYP3A4-luciferase, 24 h; series mostly up to 92.3 µM
[20] = biological target: Retinoic acid receptor RXR-alpha (Homo sapiens) (UniProt P19793); experiment: qHTS assay for small molecule antagonists of retinoid X receptor alpha signaling (AID 588546; active means well fitted inhibition curve with a large enough effect in the signal ratio, with a control signal flat, not every such curve was filed as active; the % refers to the signal ratio;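 further: cells stimulated with 9-cis-retinoic acid as agonist; on the % scale 0 is the no-effect control and ±100 the full control effect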); conditions: HEK293T RXRa-UAS-bla, beta-lactamase ratio, antagonist mode
Procedure, shortened: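 Beta-lactamase reporter inhibition, read as CCF4 fluorescence ratio (ex 405, em 460/530 nm) after 2 h at RT. HEK293T UAS-bla cells, 2500/well, were stimulated with 9-cis-RA at 500 or 100 nM final alongside test compound for 18 h at 37 C.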

Chain of Nuclear receptor subfamily 1 group I member 2 (Rattus norvegicus) (Q9R1A7 whole entry, looked up): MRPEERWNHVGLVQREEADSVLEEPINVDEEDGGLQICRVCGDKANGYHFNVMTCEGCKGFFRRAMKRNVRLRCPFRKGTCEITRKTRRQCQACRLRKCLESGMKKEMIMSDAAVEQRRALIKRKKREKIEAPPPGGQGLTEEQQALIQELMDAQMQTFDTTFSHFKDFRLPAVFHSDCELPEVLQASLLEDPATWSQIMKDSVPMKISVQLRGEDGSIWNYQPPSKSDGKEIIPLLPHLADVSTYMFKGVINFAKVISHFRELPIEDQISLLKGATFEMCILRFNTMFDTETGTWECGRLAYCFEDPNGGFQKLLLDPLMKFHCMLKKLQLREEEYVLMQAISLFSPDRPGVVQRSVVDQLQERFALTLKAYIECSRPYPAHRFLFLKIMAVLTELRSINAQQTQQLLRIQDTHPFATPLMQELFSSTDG
Chain of Retinoic acid receptor RXR-alpha (Homo sapiens) (P19793 whole entry, looked up): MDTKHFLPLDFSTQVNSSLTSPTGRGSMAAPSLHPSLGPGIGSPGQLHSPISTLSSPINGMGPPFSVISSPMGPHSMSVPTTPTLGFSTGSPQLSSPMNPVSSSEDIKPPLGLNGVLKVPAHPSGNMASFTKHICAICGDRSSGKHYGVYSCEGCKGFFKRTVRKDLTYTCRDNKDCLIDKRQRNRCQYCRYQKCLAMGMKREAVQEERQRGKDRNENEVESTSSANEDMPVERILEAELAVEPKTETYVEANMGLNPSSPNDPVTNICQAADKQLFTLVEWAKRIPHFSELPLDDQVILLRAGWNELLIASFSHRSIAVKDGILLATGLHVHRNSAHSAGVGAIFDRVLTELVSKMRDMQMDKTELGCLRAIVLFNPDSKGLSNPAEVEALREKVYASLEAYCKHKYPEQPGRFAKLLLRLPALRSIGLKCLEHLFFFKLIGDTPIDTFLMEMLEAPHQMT
Chain of Peroxisome proliferator-activated receptor delta (Homo sapiens) (Q03181 whole entry, looked up): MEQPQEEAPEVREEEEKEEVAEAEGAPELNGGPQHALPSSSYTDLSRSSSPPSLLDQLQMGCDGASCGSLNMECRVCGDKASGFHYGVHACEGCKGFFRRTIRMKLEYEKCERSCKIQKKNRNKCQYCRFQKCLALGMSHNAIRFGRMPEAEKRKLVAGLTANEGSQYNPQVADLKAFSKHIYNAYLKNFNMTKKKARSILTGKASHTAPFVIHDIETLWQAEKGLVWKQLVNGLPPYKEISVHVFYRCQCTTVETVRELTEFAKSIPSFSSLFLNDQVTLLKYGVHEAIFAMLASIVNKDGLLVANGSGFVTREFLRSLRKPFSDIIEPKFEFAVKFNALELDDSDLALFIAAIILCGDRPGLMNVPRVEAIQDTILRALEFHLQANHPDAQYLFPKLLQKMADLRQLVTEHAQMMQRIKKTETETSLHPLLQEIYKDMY

C=CCO
inactive: Potency [1] > 92 µM | Potency [2] | outcome [3] | Potency [4] | Potency [5] | Potency [6] | Potency [7] | Potency [8] | Potency [9] | Potency [10] | Potency [11] | Potency [12] | Potency [13] | outcome [14] | Potency [15] | activation [16] 0.305% | Potency [17] | max response [18] -2.14% | outcome [19]

CCBr
inactive: Potency [1] > 92 µM | Potency [2] | outcome [3] | Potency [4] | Potency [5] | Potency [6] | Potency [7] | Potency [9] | Potency [13] | outcome [14] | max response [20] 2.77% | Potency [15] | activation [16] -0.926% | Potency [17] | max response [18] 4.52% | outcome [19]

O=P(OCCCl)(OCCCl)OCCCl
inactive: Potency [1] > 92 µM | Potency [2] | outcome [3] | Potency [4] | Potency [5] | Potency [6] | Potency [7] | Potency [10] | Potency [11] | Potency [12] | outcome [14] | max response [20] 7.26% | Potency [15] | Potency [17] | max response [18] 6.23% | outcome [19]

Nc1cc(Cl)cc(C(=O)O)c1Cl
inactive: Potency [2] | outcome [3] | Potency [4] | Potency [6] | Potency [7] | Potency [10] | Potency [11] | Potency [12] | Potency [13] | outcome [14] | max response [20] 5.23% and 3.9% | Potency [17] | max response [18] 3.15% and -3.28% | outcome [19]

Cl/C=C/CCl
inactive: Potency [1] > 92 µM | Potency [2] | outcome [3] | Potency [4] | Potency [5] | Potency [6] | Potency [7] | Potency [8] | Potency [9] | Potency [10] | Potency [11] | Potency [13] | outcome [14] | Potency [15] | activation [16] 0.574% | Potency [17] | max response [18] -4.52% | outcome [19]

O=[N+]([O-])c1cccc(O)c1
inactive: Potency [1] > 92 µM | outcome [3] | Potency [4] | Potency [5] | Potency [6] | Potency [7] | Potency [8] | Potency [9] | Potency [10] | Potency [11] | Potency [13] | outcome [14] | max response [20] -5.97% | activation [16] -0.57% | Potency [17] | max response [18] 6% | outcome [19]

O=C(O)CCl
inactive: Potency [1] > 92 µM | Potency [2] | outcome [3] | Potency [4] | Potency [5] | Potency [6] | Potency [8] | Potency [12] | Potency [13] | max response [20] -2.41% | max response [18] 9.97% | outcome [19]
active: Potency [15] 42.2 µM

Nc1ncc([N+](=O)[O-])s1
inactive: Potency [2] | outcome [3] | Potency [5] | Potency [6] | Potency [7] | Potency [8] | Potency [9] | Potency [10] | Potency [11] | Potency [12] | outcome [14] | max response [20] 20% | activation [16] 0.765% | Potency [17] | max response [18] -6.92% | outcome [19]

c1ccc2c(c1)CCNC2
inactive: Potency [1] > 92 µM | Potency [2] | outcome [3] | Potency [4] | Potency [5] | Potency [6] | Potency [10] | Potency [11] | Potency [12] | Potency [13] | outcome [14] | Potency [15] | activation [16] 0.526% | Potency [17] | max response [18] -0.393% | outcome [19]

[O-][Cl+2]([O-])O
inactive: Potency [2] | outcome [3] | Potency [4] | Potency [5] | Potency [6] | Potency [7] | Potency [10] | Potency [11] | Potency [13] | max response [20] -4.77% | Potency [15] | activation [16] -0.919% | Potency [17] | max response [18] 2.81% | outcome [19]

Nc1ccc([N+](=O)[O-])cc1[N+](=O)[O-]
inactive: Potency [1] > 92 µM | Potency [2] | outcome [3] | Potency [4] | Potency [6] | Potency [7] | Potency [8] | Potency [9] | Potency [10] | Potency [11] | Potency [12] | Potency [13] | outcome [14] | activation [16] -1.37% | Potency [17] | outcome [19]

N#CC(O)c1ccccc1 (centres undefined)
inactive: Potency [1] > 92 µM | Potency [2] | Potency [4] | Potency [5] | Potency [6] | Potency [7] | Potency [8] | Potency [9] | Potency [10] | Potency [11] | Potency [12] | Potency [13] | outcome [14] | max response [20] 0.403% | Potency [15] | activation [16] 0.595% | Potency [17] | max response [18] 0.679% | outcome [19]

O=[N+]([O-])c1ccccc1O
inactive: Potency [1] > 92 µM | Potency [2] | outcome [3] | Potency [4] | Potency [5] | Potency [6] | Potency [7] | Potency [8] | Potency [9] | Potency [10] | Potency [11] | Potency [13] | max response [20] -20.2% | Potency [17] | max response [18] 0.314% | outcome [19]

O=S(=O)(O)F
inactive: Potency [1] > 92 µM | Potency [2] | outcome [3] | Potency [4] | Potency [5] | Potency [6] | Potency [7] | Potency [8] | Potency [9] | Potency [10] | Potency [11] | Potency [12] | outcome [14] | max response [20] 39.7% | Potency [15] | Potency [17] | max response [18] 0.583% | outcome [19]
